Source: PubChem BioAssay (NCATS)
Where “and” joins values, the source holds several entries; their conditions need not be identical. Equal values may be shown once. Inconclusive results are not listed. Calls of active or inactive are those of the source. Unless noted, the call rests on the fitted dose curve.

Experiments:
[1] = target: Bile acid receptor (Homo sapiens) (UniProt Q96RI1); test: qHTS assay for small molecule agonists of farnesoid X receptor signaling (AID 588527); conditions: HEK293T FXR-UAS-bla, beta-lactamase ratio, 16 h; activation: active compounds read high;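 further: series mostly up to about 77 µM; 0% = vehicle basal and 100% = reference agonist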
How it was run: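 FXR-UAS-bla HEK293T cells (10% dialyzed FBS) preincubated 5-7 h at 37 C, then compounds at up to 92 uM for 16 h at 37 C. CCF4 beta-lactamase read-out after 2 h RT. Normalized to chenodeoxycholic acid (100 uM) and DMSO; Hill fit gave EC50 and efficacy.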

[2] = target: Peroxisome proliferator-activated receptor delta (Homo sapiens) (UniProt Q03181); test: qHTS assay for small molecule agonists of peroxisome proliferator-activated receptor delta signaling (AID 588534);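 further: 0% = DMSO basal wells and 100% = positive control agonist at 10 µM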
How it was run: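 Cell-based beta-lactamase reporter assay run in agonist mode: cells seeded and incubated 5 hrs at 37 C, compounds added and incubated 18 hrs at 37 C. CCF4 dye fluorescence read after 2 hrs at RT; EC50 and efficacy from Hill fits.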

[3] = qHTS for Inhibitors of the Functional Ribonucleoprotein Complex (vRNP) of Lassa (LASV) Arenavirus: LASV Primary Screen - GLuc reporter signal (AID 1347082; calls by dose curve; tested in HEK293 reporter line; further: nearly all actives have a fitted effect of over 60% in size; further: potency means the concentration at half of the fitted maximal effect)
[4] = qHTS for Inhibitors of the Functional Ribonucleoprotein Complex (vRNP) of Lassa (LASV) Arenavirus: Viability assay - alamar blue signal for LASV Primary Screen (AID 1347083; calls by dose curve; tested in HEK293 reporter line; further: nearly all actives have a fitted effect of over 80% in size; further: potency means the concentration at half of the fitted maximal effect)
[5] = qHTS for Inhibitors of the Functional Ribonucleoprotein Complex (vRNP) of Lymphocytic Choriomeningitis Arenaviruses (LCMV): Viability assay - alamar blue signal for LCMV Primary Screen (AID 1347085; calls by dose curve; tested in HEK293 reporter line; further: nearly all actives have a fitted effect of over 80% in size; further: potency means the concentration at half of the fitted maximal effect)
[6] = target: Nucleoprotein (Lymphocytic choriomeningitis virus (strain Armstrong)) (UniProt P09992); test: qHTS for Inhibitors of the Functional Ribonucleoprotein Complex (vRNP) of Lymphocytic Choriomeningitis Arenaviruses (LCMV): LCMV Primary Screen - GLuc reporter signal (AID 1347086); further: nearly all actives have a fitted effect of over 70% in size; further: potency means the concentration at half of the fitted maximal effect
[7] = target: Alpha-galactosidase (Coffea arabica) (UniProt Q42656); test: Counterscreen for Glucocerebrosidase Inhibitors: qHTS Assay for Coffee Bean alpha-Galactosidase at pH 4.5 (AID 957; active means well fitted curve in the direction sought with a large enough effect; an effect the other way counts as inactive or inconclusive;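 further: series mostly up to about 77 µM; plate controls were enzyme alone for no effect and no enzyme for full effect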)
How it was run: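 Green coffee bean enzyme (2 nM final) was incubated with compounds (0.7 nM to 77 uM) and 4-methylumbelliferyl alpha-D-galactopyranoside (80 uM final) in 50 mM citric acid, 0.005% Tween-20, pH 4.5, 20 min at room temperature; AC50 from Hill fits.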

[8] = target: Alpha-galactosidase (Coffea arabica) (UniProt Q42656); test: Counterscreen for Glucocerebrosidase Inhibitors: qHTS Assay for Coffee Bean alpha-Galactosidase at pH 5.9 (AID 998; active means well fitted curve in the direction sought with a large enough effect; an effect the other way counts as inactive or inconclusive;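 further: plate controls were uninhibited enzyme for no effect and no-enzyme basal signal for full effect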)
How it was run: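 Green coffee bean enzyme (2 nM final) was incubated with compounds (0.7 nM–77 uM) and 4-methylumbelliferyl alpha-D-galactopyranoside (80 uM) in citrate buffer pH 5.9, 20 min at room temperature. High-pH stop; fluorescence 365/440 nm; AC50 from Hill fits.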

[9] = Inducers of the Endoplasmic Reticulum Stress Response (ERSR) in human glioma: Validation (AID 504836; active means well fitted curve in the direction sought with a large enough effect; an effect the other way counts as inactive or inconclusive; further: 0% is about no effect)
How it was run: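 Stably transfected U87-MG human glioma cells carrying a GRP78-based luminescent sensor were seeded at 1000 cells/well, pin-dosed with compounds and incubated 16 h. Luciferase reagent was then added, and end-point luminescence was read after 10 min at room temperature.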

[10] = target: Cytochrome P450 3A4 (Homo sapiens) (UniProt P08684); test: qHTS Assay for Inhibitors and Substrates of Cytochrome P450 3A4 (AID 884; active means well fitted curve in the direction sought with a large enough effect; an effect the other way counts as inactive or inconclusive; further: series mostly up to about 57 µM; on the % scale 0 is the no-effect control and ±100 the full control effect; nearly all actives have a fitted effect of over 50% in size)
How it was run: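 20 nM human CYP3A4 with 25 uM Luciferin-PPXE (at KM) in 200 mM KPO4, preincubated 10 min with compound; NADPH regeneration started a 60 min RT reaction. Luciferin detected by luminescence, normalized to 57 uM ketoconazole as full inhibition.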

[11] = target: Ubiquitin carboxyl-terminal hydrolase 1 (Homo sapiens) (UniProt O94782); test: Inhibitors of USP1/UAF1: Pilot qHTS (AID 504865; active means well fitted curve in the direction sought with a large enough effect; an effect the other way counts as inactive or inconclusive;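 further: rhodamine fluorescence freed from ubiquitin-rhodamine substrate followed over time; top concentration of the series differs between compounds; on the % scale 0 is the no-effect control and ±100 the full control effect; nearly all actives have a fitted effect of over 35% in size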)
How it was run: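 In 50mM HEPES pH 7.8 containing 0.5mM EDTA, 1mM TCEP, 0.1 mg/ml BSA and 0.01% Tween-20, 1nM USP1/UAF1 is exposed to compound for 15 min, then Ub-Rho (150nM final) is added and fluorescence is read over time.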

[12] = target: DNA dC->dU-editing enzyme APOBEC-3G (Homo sapiens) (UniProt Q9HC16); test: qHTS for inhibitors of Vif-A3G interactions: Validation (AID 588379; active means well fitted curve in the direction sought with a large enough effect; an effect the other way counts as inactive or inconclusive; further: 0% is about no effect)
How it was run: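 HeLa cells stably expressing Vif and A3G-eYFP, 700 cells/well, incubated overnight at 37 deg C, then exposed to compound overnight at 37 deg C. Inhibition of Vif-mediated degradation read as increased yellow fluorescence (Ex 488/Em 500-530) by laser-scanning cytometry.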

[13] = S16 Schwann cell PMP22 intronic element beta-lactamase assay (AID 624044); further: potency means the concentration at half of the fitted maximal effect; nearly all actives have a fitted effect of over 15% in size
How it was run: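 Rat S16 Schwann cells with beta-Lac driven by a PMP22 intronic element, compound-treated 24 h at 37 °C. LiveBLAzer FRET B/G read: 460 nm normalized to potassium clavulanate vs DMSO; 535 nm FRET as viability; concentration-effect curves classified.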

Peroxisome proliferator-activated receptor delta (Homo sapiens), sequence (Q03181 whole entry, looked up): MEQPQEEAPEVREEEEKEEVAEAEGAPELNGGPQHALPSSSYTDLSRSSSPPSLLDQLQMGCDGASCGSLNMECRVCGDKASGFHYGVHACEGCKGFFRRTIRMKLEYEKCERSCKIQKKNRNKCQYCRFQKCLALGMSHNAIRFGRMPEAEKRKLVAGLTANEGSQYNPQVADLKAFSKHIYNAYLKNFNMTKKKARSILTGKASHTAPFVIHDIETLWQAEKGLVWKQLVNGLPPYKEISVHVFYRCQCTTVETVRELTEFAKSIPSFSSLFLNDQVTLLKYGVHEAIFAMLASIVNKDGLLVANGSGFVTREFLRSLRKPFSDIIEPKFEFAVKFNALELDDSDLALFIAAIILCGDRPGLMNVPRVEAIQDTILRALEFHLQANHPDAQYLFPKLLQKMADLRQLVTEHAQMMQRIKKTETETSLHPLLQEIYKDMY
Alpha-galactosidase (Coffea arabica), sequence (Q42656 whole entry, looked up): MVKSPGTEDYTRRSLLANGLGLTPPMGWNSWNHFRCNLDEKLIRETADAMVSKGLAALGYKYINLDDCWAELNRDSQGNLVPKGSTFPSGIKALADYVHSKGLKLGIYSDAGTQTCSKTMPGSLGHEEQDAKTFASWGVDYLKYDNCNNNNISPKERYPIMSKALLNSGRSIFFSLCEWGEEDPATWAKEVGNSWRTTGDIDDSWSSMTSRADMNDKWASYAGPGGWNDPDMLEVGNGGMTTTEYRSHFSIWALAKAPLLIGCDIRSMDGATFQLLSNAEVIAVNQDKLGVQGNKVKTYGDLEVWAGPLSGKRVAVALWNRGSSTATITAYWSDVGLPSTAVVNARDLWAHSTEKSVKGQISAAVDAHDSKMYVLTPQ
Bile acid receptor (Homo sapiens), sequence (Q96RI1 whole entry, looked up): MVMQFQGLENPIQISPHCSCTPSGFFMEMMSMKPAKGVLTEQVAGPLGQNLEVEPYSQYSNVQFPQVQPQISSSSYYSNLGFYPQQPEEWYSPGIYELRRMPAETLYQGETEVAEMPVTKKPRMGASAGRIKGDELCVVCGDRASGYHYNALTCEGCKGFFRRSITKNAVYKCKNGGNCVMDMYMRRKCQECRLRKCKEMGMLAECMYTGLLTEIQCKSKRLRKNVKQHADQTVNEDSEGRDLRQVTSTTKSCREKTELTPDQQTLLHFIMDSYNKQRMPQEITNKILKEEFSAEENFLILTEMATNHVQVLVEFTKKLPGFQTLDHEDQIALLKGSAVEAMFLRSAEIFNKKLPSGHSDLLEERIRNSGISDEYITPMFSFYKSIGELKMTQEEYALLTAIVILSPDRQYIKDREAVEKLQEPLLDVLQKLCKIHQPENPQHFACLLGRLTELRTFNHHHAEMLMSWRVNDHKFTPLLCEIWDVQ
Nucleoprotein (Lymphocytic choriomeningitis virus (strain Armstrong)), sequence (P09992 whole entry, looked up): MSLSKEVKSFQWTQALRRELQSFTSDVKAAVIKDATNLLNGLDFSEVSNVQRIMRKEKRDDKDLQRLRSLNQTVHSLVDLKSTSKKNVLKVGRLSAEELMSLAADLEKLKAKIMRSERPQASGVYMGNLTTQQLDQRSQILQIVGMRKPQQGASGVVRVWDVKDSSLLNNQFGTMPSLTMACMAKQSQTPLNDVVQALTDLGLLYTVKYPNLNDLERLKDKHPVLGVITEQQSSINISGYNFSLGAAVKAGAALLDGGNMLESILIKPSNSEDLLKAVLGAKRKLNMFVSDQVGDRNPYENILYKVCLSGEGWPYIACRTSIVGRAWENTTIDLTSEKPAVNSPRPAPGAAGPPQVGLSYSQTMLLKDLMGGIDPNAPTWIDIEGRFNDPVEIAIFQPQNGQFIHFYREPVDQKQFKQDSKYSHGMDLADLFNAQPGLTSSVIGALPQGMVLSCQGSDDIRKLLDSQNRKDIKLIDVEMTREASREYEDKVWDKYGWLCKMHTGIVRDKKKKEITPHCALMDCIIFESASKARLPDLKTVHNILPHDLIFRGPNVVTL
Ubiquitin carboxyl-terminal hydrolase 1 (Homo sapiens), sequence (O94782 whole entry, looked up): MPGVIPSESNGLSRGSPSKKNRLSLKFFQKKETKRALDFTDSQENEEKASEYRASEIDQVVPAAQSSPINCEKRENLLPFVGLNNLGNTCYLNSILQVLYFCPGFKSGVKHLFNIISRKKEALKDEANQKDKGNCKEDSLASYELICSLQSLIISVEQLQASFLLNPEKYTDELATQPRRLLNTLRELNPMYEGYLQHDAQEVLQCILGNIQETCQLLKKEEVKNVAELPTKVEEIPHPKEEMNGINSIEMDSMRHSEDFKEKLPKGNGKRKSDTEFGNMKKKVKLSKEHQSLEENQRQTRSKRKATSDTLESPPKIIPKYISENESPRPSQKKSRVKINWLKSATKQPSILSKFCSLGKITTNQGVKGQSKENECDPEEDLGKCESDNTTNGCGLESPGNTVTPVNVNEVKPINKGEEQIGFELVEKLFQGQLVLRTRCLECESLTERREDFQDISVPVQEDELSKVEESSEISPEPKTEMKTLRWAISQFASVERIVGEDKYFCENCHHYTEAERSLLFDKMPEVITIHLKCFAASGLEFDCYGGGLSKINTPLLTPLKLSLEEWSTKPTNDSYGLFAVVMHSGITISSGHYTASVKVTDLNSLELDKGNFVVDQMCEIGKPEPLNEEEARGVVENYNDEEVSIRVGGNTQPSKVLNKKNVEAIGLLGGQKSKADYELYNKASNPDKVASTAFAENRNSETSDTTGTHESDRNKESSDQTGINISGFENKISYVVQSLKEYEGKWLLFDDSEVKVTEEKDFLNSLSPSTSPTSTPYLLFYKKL
DNA dC->dU-editing enzyme APOBEC-3G (Homo sapiens), sequence (Q9HC16 whole entry, looked up): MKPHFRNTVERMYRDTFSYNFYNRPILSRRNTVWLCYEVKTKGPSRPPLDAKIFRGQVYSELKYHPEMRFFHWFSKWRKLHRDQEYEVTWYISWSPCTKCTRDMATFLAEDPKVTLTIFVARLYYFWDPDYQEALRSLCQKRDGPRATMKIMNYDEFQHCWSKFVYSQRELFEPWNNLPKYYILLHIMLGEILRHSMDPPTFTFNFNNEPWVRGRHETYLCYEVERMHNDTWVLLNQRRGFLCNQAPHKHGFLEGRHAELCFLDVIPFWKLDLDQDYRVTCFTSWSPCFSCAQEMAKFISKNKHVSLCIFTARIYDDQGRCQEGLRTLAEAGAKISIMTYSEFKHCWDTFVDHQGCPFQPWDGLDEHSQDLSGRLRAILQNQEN
Cytochrome P450 3A4 (Homo sapiens), sequence (P08684 whole entry, looked up): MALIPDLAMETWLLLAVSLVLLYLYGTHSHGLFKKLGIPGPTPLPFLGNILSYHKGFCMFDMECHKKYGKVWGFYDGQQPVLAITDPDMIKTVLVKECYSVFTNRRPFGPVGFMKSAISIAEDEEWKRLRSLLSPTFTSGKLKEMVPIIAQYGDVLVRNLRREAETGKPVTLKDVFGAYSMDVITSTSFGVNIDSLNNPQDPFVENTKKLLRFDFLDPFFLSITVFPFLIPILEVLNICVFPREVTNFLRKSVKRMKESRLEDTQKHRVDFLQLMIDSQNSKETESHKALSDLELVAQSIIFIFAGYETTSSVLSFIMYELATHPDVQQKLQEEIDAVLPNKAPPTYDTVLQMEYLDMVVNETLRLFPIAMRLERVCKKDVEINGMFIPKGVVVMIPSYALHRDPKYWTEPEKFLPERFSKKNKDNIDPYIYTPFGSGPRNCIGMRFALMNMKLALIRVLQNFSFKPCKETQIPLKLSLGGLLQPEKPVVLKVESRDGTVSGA

c1ccc2c(c1)ccc1ccccc12
inactive: activation [1] -5.28% and 1.03% | Potency [2] | Potency [3] | Potency [4] | Potency [5] | Potency [6]

CCCn1c(=O)c2[nH]c(-c3ccc(OCC(=O)NCCN)cc3)nc2n(CCC)c1=O
inactive: outcome [7] | outcome [8] | outcome [9] | Potency [3] | Potency [4] | Potency [5] | Potency [6]

O=CN1CCCCC1C1CC[C@H]2CCCCN2C1 (stereo partly specified)
inactive: Potency [10] | Potency [11] | Potency [12] | Potency [3] | Potency [4] | Potency [5] | Potency [6]

C/C=C/C=C/CCCCCCCO
inactive: activation [1] -0.999% | Potency [2] | Potency [3] | Potency [4] | Potency [5] | Potency [6]

CC[C@H]1CN2CCc3cc(OC)c(OC)cc3[C@H]2C[C@@H]1C[C@@H]1NCCc2cc(OC)c(OC)cc21
active: Potency [13] 562 nM | Potency [3] 385 nM | Potency [4] 432 nM | Potency [5] 544 nM | Potency [6] 432 nM
inactive: Potency [11]

CN=C(N)NCCC[C@H](N)C(=O)O
inactive: outcome [7] | outcome [8] | outcome [9] | Potency [3] | Potency [4] | Potency [5] | Potency [6]

CC(=O)/C=C/C1C(C)=CCCC1(C)C (stereo unspecified)
inactive: activation [1] 2.64% | Potency [2] | Potency [3] | Potency [4] | Potency [5] | Potency [6]

CCCCCCCCCCCCCc1ccccc1
inactive: activation [1] -1.99% | Potency [2] | Potency [3] | Potency [4] | Potency [5] | Potency [6]
